Among the data in PubChem BioAssay (NCATS) are Potency, outcome and max response values, retold here.

Test [1] is described as follows: P-glycoprotein substrates identified in KB-8-5-11 adenocarcinoma cell line, qHTS therapeutic library screen (AID 1346987). Also: nearly all actives have a fitted effect of over 65% in size. Also: potency is read from the fitted curve at half-maximal effect. The method, boiled down: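 Human cervical adenocarcinoma KB-8-5-11 cells, selected in colchicine to over-express P-gp and assayed without it, were exposed for 72 h to titrated compounds. An ATP-based luminescent viability signal gave AC50.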
(In general: qHTS replaces the single test concentration by a dilution series.)

Test [2] deals with Calcium and integrin-binding protein 1 (Homo sapiens) (UniProt Q99828). Kind of test: Primary qHTS for Identification of Calcium Integrin Binding Protein 1 (CIB1) Competitor (AID 1508620).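 Also: GST tagged CIB1 binding a fluorescein labelled alphaIIb integrin peptide tracer; top concentration of the series differs between compounds; % is scaled to controls: 0 for no effect and ±100 for the full control effect.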 The method, boiled down:
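Fluorescence polarization competition: GST-tagged CIB1 (1 uM final) preincubated with compound 15 min at room temperature, then FITC-labelled alphaIIb peptide (100 nM final) added. After 15 min at room temperature, polarization read at Ex 480/Em 540.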

Test [3] is described as follows: Primary qHTS for inhibitors of nuclear receptor binding SET domain protein 2 (NSD2) in an isogenic RCH-ACV NSD2 p.E1099K mutant (9B) (AID 1645876). Also: nearly all actives have a fitted effect of over 70% in size. Also: potency is read from the fitted curve at half-maximal effect.
Test [4] has as its target Phospholipid hydroperoxide glutathione peroxidase GPX4 (Homo sapiens) (UniProt P36969). Put plainly: Primary qHTS Assay for Inhibitors of Recombinant Selenoprotein Glutathione Peroxidase 4 (GPX4) (AID 1845192). Also: nearly all actives have a fitted effect of over 65% in size. The method, boiled down:
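Steps: GPX4 plus compound, 30 min RT; add GR/GSH/NADPH master mix; start with cumene hydroperoxide; read 340/450 nm fluorescence at 0 and 15 min. Finals were 200 nM GPX4, 1 mM GSH, 0.5 mM CHP, 0.5 mM NADPH, 100 nM GR.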

Test [5] concerns the target Luciferin 4-monooxygenase (Photinus pyralis) (UniProt P08659). Put plainly: Primary firefly luciferase (FLuc) qHTS assay for identification of artifact compounds. (AID 1845220). Also: nearly all actives have a fitted effect of over 60% in size. As to conditions: outcome: dose series up to 54.1 µM unless noted. The method, boiled down:
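Titrated compounds were incubated 15 min at RT, protected from light, with luciferin and ATP at 10 uM; reaction started with 10 nM FLuc, luminescence imaged at 5 min, and concentration-response fitted by Hill equation.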

Another test deals with CRL-7250. Put plainly: Cytotoxic Profiling of Annotated Libraries Using Quantitative High-Throughput Screening (AID 1296008). Also: nearly all actives have a fitted effect of over 60% in size. Also: potency is read from the fitted curve at half-maximal effect. As to max response: % is scaled to controls: 0 for no effect and ±100 for the full control effect. As to conditions: Five cell lines viability, CellTiter-Glo ATP luminescence, 48-72 h; max response: stronger effect = lower value. The method, boiled down: (§1)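 Cells exposed to compounds for 48 or 72 hr at 37 degrees Celsius. Viability read as ATP-coupled luminescence with CellTiter-Glo after 10 min at room temperature.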
(In general: ATP-based viability assays read luminescence as a measure of living cells.)

For the next test, the system named is HEK293. The description is as above. As to conditions: Five cell lines viability, CellTiter-Glo ATP luminescence, 48-72 h; max response: stronger effect = lower value. The method, boiled down: as §1
Another test has as its system C33A. Kind of test: Primary qHTS to identify gynecologic anti-cancer compounds using libraries of approved drugs and bioactive compounds (AID 1345084). Also: nearly all actives have a fitted effect of over 55% in size. Also: potency is read from the fitted curve at half-maximal effect. The conditions noted are these: Gynecologic cancer cell panel viability, ATPlite luminescence, 48 h; series mostly up to 57.5 µM. The method, boiled down:
(§2)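 In this quantitative HTS, cell killing is estimated from loss of ATP-dependent luciferase light. Cells see five compound concentrations over a 48 h exposure.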

A further test concerns CAOV3. The description is as above. The conditions noted are these: Gynecologic cancer cell panel viability, ATPlite luminescence, 48 h; series mostly up to 57.5 µM. The method, boiled down:
as §2

A further test relates to CASKI. The description is as above. The conditions noted are these: Gynecologic cancer cell panel viability, ATPlite luminescence, 48 h; series mostly up to 57.5 µM. The method, boiled down: as §2
For a further test, the system named is Es-2. The test is described as above. As to conditions: Gynecologic cancer cell panel viability, ATPlite luminescence, 48 h; series mostly up to 57.5 µM. The method, boiled down: as §2
In the next test the test system is JEG-3. Described as above. The conditions noted are these: Gynecologic cancer cell panel viability, ATPlite luminescence, 48 h; series mostly up to 57.5 µM. The method, boiled down: as §2
The test system of the next test is OV90. The test is described as above. As to conditions: Gynecologic cancer cell panel viability, ATPlite luminescence, 48 h; series mostly up to 57.5 µM. The method, boiled down:
as §2

The subject of another test is PA-1. The test is described as above. The conditions noted are these: Gynecologic cancer cell panel viability, ATPlite luminescence, 48 h; series mostly up to 57.5 µM. The method, boiled down:
as §2

A further test relates to Tov-21-G. The test is described as above. The conditions noted are these: Gynecologic cancer cell panel viability, ATPlite luminescence, 48 h; series mostly up to 57.5 µM. The method, boiled down: as §2
A further test concerns Tov112D. The test is described as above. The conditions noted are these: Gynecologic cancer cell panel viability, ATPlite luminescence, 48 h; series mostly up to 57.5 µM. The method, boiled down:
as §2

The subject of another test is HaCat. Put plainly: Cytotoxic Profiling of Annotated Libraries Using Quantitative High-Throughput Screening (AID 1296008). Also: nearly all actives have a fitted effect of over 60% in size. Also: potency is read from the fitted curve at half-maximal effect. As to max response: % is scaled to controls: 0 for no effect and ±100 for the full control effect. As to conditions: Five cell lines viability, CellTiter-Glo ATP luminescence, 48-72 h; max response: stronger effect = lower value. The method, boiled down: as §1
For the next test, the system named is NIH3T3. Described as above. The conditions noted are these: Five cell lines viability, CellTiter-Glo ATP luminescence, 48-72 h; max response: stronger effect = lower value. The method, boiled down: as §1
A further test has as its system Hek293T. Kind of test: Primary qHTS to identify gynecologic anti-cancer compounds using libraries of approved drugs and bioactive compounds (AID 1345084). Also: nearly all actives have a fitted effect of over 55% in size. Also: potency is read from the fitted curve at half-maximal effect. The conditions noted are these: Gynecologic cancer cell panel viability, ATPlite luminescence, 48 h, control line for the selectivity index; series mostly up to 57.5 µM. The method, boiled down:
as §2

For test [6], the system named is Nanoluciferase (engineered Oplophorus gracilirostris luciferase). Kind of test: Primary Nanoluciferase (NLuc) qHTS assay for identification of artifact compounds. (AID 1845222).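 Also: NLuc secreted into diluted conditioned medium of S16 cells; 0% = DMSO and -100% = no enzyme.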 The method, boiled down: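 qHTS format, against NLuc in S16 cell-conditioned medium. Nano-Glo substrate 1:100 was added after 15 min at room temperature. Luminescence was taken after a further 5 min.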

Unmarked numbers belong to inactive results. Inconclusive results are not listed. The source made the active and inactive calls. Calls follow the shape of the dose curve; as a rule, active = well fitted curve in the direction sought with a large enough effect; inconclusive = small, poorly fitted or top-dose-only effect, or another doubt; inactive = no such curve, though single readings can be large; an effect the other way counts as inactive or inconclusive.

Sequence of Calcium and integrin-binding protein 1 (Homo sapiens) (Q99828 whole entry, looked up): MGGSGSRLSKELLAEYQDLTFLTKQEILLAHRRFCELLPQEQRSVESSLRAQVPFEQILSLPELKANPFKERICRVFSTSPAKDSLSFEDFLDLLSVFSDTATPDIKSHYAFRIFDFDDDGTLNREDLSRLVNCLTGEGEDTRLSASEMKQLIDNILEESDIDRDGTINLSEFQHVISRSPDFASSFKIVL
Sequence of Phospholipid hydroperoxide glutathione peroxidase GPX4 (Homo sapiens) (P36969 whole entry, looked up): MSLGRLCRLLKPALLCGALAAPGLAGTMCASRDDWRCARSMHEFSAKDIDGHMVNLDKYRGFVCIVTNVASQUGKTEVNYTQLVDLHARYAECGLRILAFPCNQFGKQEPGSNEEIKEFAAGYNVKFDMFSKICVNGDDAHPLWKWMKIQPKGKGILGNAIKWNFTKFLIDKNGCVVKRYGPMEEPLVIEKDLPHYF

On to `CC(C)[C@H]1OC(=O)[C@H](Cc2ccccc2)N(C)C(=O)[C@@H](C(C)C)OC(=O)[C@H](Cc2ccccc2)N(C)C(=O)[C@@H](C(C)C)OC(=O)[C@H](Cc2ccccc2)N(C)C1=O`, for which the Potency in test [1] was 4.85 µM (active); in [3] it was 6.82 µM (active); with CRL-7250, 4.85 µM (active); with HEK293, 6.11 µM (active); with PA-1, 7.94 µM (active). The Potency result (in test [2]; in test [4]; with C33A; with CAOV3; in the test on CASKI; in the test on Es-2) was “inactive” each time. Besides, the Potency entry in the test on JEG-3, with OV90, with Tov-21-G and in the test with Tov112D was “inactive” in each case. Besides, in test [5], the compound was called inactive.

For `CN1C(=O)[C@@H](Cc2c[nH]c3ccccc23)N=C(c2ccccc2F)c2ccccc21`, the Potency result (in [2]; in test [4]; with C33A; in the test with CAOV3; with CASKI; with Es-2) was “inactive” in each case. The Potency entry with Hek293T, with JEG-3, with OV90, in the test on PA-1, in the test on Tov-21-G and in the test on Tov112D was “inactive” throughout. For the same compound, the outcome (in test [5]; with CRL-7250) was inactive. For the same compound, the max response is -23.4% in the test on HaCat and -3.73% with NIH3T3.

With `C[C@@H]1O[C@@H](OC2CCC3(C=O)C(CCC4C3CCC3(C)C(C5=CC(=O)OC5)C(O)CC43O)C2)[C@H](O)[C@H](O)[C@H]1O[C@@H]1O[C@H](CO)[C@@H](O)[C@H](O)[C@H]1O` (some centres not stated), the Potency in [1] is 6.11 µM (active); in [3], 2.42 µM (active); in the test on CRL-7250, 3.06 µM (active); in the test with HEK293 it was 3.85 µM (active); with C33A, 5.62 µM (active); with Es-2, 6.31 µM (active). In addition, the Potency in the test with Hek293T is 10 µM (active); in the test on Tov-21-G it was 3.98 µM (active); with Tov112D, 3.16 µM (active). In addition, the Potency result (in test [2]; in test [6]; with CASKI) was “inactive” each time. Further, in test [5], the outcome is “inactive [at 25.7 µM]”. Moreover, the max response in the test with NIH3T3 was 4.35%.

In the case of `CN1Cc2c(ccc3c2OCO3)[C@@H]2[C@H]1c1cc3c(cc1C[C@@H]2O)OCO3`, the Potency is 1.61 µM (active) in [1]; 2.84 µM (active) in [3]; 4.04 µM (active) with CRL-7250; 3.6 µM (active) in the test with HEK293; 2.55 µM (active) in the test on NIH3T3; 7.08 µM (active) in the test with C33A. In addition, the Potency with Es-2 was 4.47 µM (active); with PA-1 it was 4.47 µM (active); in the test on Tov112D it was 3.55 µM (active). Further, the Potency entry in [4] and in [6] was “inactive” throughout. Besides, the result in test [5] was inactive.

Consider `CCCN(CCC)[C@@H]1CCc2ccc3[nH]c(C#N)cc3c2C1`, for which the Potency result (in [1]; in test [2]; in test [3]; in [4]; in test [6]; in the test with C33A) was “inactive” throughout. Also, the Potency result with CAOV3, in the test with CASKI, in the test on Es-2, with Hek293T, in the test with JEG-3 and with OV90 was “inactive” each time. Besides, the Potency result with PA-1, in the test on Tov-21-G and with Tov112D was “inactive” throughout. The compound was classed as inactive (in [5]; in the test on CRL-7250; in the test with HaCat; in the test on NIH3T3).
